# The list is not random: actives were taken first. Their share in the collection is about 4.8%.
# TIM10 inh: inhibits growth of TIM10 yeast strain. actives 1.4% (n = 330,000). inhibition, % at 10 µM. S. cerevisiae TIM10 strain growth, BacTiter-Glo luminescence, 24 h;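 active = inhibition of 40% or more at the single tested concentration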;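 also: wild-type TIM10 isogenic control strain grown at permissive 25 °C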
# SKKanGAS inh: inhibitors of SKKanGAS S. pyogenes growth in kanamycin (SK-promoter or general growth effect); BacTiter-Glo, 6 h; inhibition, % at 7.5 µM; actives 1.3% (n = 300,000); AID 1662;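 active = mean replicate score, as percent of positive control median, at least 50; inconclusive = mean below 50 but one replicate at or above 50; inactive = mean and every replicate below 50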;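 also: strain carries kanamycin resistance gene driven by streptokinase promoter and grows in 40 µg/ml kanamycin; loss of luminescence reflects streptokinase promoter inhibition or plain growth inhibition; 0% = median of DMSO wells and 100% = positive control at its reference dose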
# tim23-1 inh: growth inhibitors of tim23-1 mutant yeast. actives 1.3% (n = 330,000). inhibition, % at 20 µM. AID 463212. S. cerevisiae tim23-1 growth, BacTiter-Glo luminescence, 24 h;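 active = growth inhibition of the mutant yeast at or above 50%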;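 also: temperature-sensitive mutant grown at 25 °C; plate controls were DMSO-treated mutant yeast for no effect and medium wells lacking yeast for full effect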
# NALP1 yeast inh: blocks the NALP1 inflammasome reconstituted in yeast; S. cerevisiae NALP1/ASC/caspase-1 growth, X-gal OD620, 72 h; inhibition, % at 10 µM; actives 0.61% (n = 280,000); in the data active = inhibition mostly above about 24%, no sharp cut-off; inactive = mostly below about 32%
# PfHsp90 yeast 2: inhibits growth of yeast expressing Plasmodium falciparum Hsp90; inhibition, % at 9.4 µM; actives 0.32% (n = 310,000); S. cerevisiae expressing PfHsp90, BacTiter-Glo ATP, 48 h; yeast lacking PDR1 and PDR3 efflux regulators;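 active = every replicate shows inhibition above about 80%, whatever the replicate mean, limit read from the data; inconclusive = mean inhibition reaches the set limit but some replicate falls short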;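 also: 0% = DMSO neutral controls and 100% = 20 µM radicicol positive controls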
# tim10-1 inh: tim10-1 yeast growth inhibition; S. cerevisiae tim10-1 ts strain growth, BacTiter-Glo, 24 h; inhibition, % at 20 µM; actives 2.2% (n = 330,000);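 active = inhibition of at least 40%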;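 also: mutant grown at 25 °C; 0% = DMSO wells with yeast and 100% = wells holding no yeast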
# tim10-1 conf: tim10-1 yeast growth inhibition, confirmed. S. cerevisiae tim10-1 ts strain growth, BacTiter-Glo, 24 h. inhibition, % at 20 µM. AID 463213. shares compounds with tim10-1 inh. actives 56% (n = 7,400);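 active = inhibition of yeast growth at or above a set limit in either of two repeat tests at 20 µM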;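 also: tim10-1 mutant grown at permissive 25 °C to find synthetic lethal compounds; 0% = DMSO yeast wells and 100% = medium wells without yeast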
# Numbers without * were called inactive; u = inconclusive; x = no result shown.
SMILES,TIM10 inh,SKKanGAS inh,tim23-1 inh,NALP1 yeast inh,PfHsp90 yeast 2,tim10-1 inh,tim10-1 conf
CCCn1c(SCC(=O)Nc2ccccc2N2CCCCC2)nc2c1c(=O)n(C)c(=O)n2C,17.3,1.7,17.3,18.1,-4.6,27.5,x
CCOC(=O)c1cc(C(C)(C)C)oc1CNC(=O)c1c(C)oc2c1CCCC2,28.3,9.2,25.7,0.3,-5.0,43.6*,33.1*
O=C(CCNC(=O)c1ccc(Br)cc1)NCc1ccccc1F,-18.9,-1.0,-7.2,x,-8.0,-6.3,x
CC(C)(C)c1csc(NC(=O)C2COc3ccccc3O2)n1 (stereo not given),23.4,2.9,40.4,9.9,-22.1,34.9,x
COc1ccc2nc(C)cc(N/N=C/c3cccc(OC)c3O)c2c1,-6.6,11.8,1.8,31.8,15.0,-4.6,x
O=C(COc1ccc(Cl)cc1)NCc1nnc(SCC(=O)NC2CCCC2)o1,-13.8,-14.6,-2.2,16.6,10.6,10.7,x
CC(=O)c1ccc(-c2ccc([C@H]3[C@H]4C=CC[C@@H](C)[C@@H]4C(=O)N3Cc3ccccc3)c(F)c2)cc1,6.0,32.8,19.9,-2.6,-11.4,20.1,x
CC(C)c1ccc(C(C)NC(=S)NC2CCCCC2)cc1 (stereo not given),22.3,37.6,30.6,5.7,0.1,27.1,x
Cc1cccc(NCC(=O)N/N=C\c2ccc[nH]2)c1,10.1,3.5,8.2,x,-31.6,8.4,x
CCC(=O)N1c2ccccc2[C@@H](N(C(C)=O)c2ccccc2)C[C@H]1C,-0.7,-7.4,16.0,7.5,12.9,16.2,x
CCNC(=S)NNC(=O)c1cc(-c2ccccc2C)nc2ccccc12,32.8,-11.4,32.5,8.8,15.4,46.1*,46.3*
O=C(c1ccc(Sc2cccc(Cl)c2)c([N+](=O)[O-])c1)N1CCN(c2ccccn2)CC1,14.8,14.6,20.1,3.8,x,41.0*,21.2
CCOc1ccc(S(=O)(=O)Nc2cc(F)ccc2F)c2cccnc12,0.4,-0.1,6.9,17.9,-18.2,-9.4,x
Cc1cccc(C)c1OC(=O)CCN1C(=O)C2C3C=CC(C4CC34)C2C1=O (stereo not given),14.7,-0.1,26.5,20.3,28.4,40.8*,30.2
CC(C)(C)CC(C)(C)c1ccc(OCCOCC[N+](C)(C)Cc2ccccc2)cc1,14.0,x,27.7,x,-40.6,41.7*,-9.2
S=c1[nH]c(-c2ccc(Cl)cc2)cs1,11.9,2.4,32.8,-15.6,-9.6,47.7*,17.2
Cc1ccc(/C=N/Nc2ncc(Cl)cc2Cl)s1,19.4,-6.1,29.9,4.0,-6.7,42.2*,16.9
Oc1cccc2ccc(/C=C/c3cccs3)nc12,18.9,119.6*,41.0,5.2,-138.6,41.0*,18.0
CC(=O)N(c1ccccc1)C1CC(C)N(C(=O)c2ccccc2)c2ccccc21 (stereo not given),20.4,-1.9,28.9,7.8,1.4,42.1*,22.1
CC1CCCC2(C1)NC(=S)N(c1ccccc1)N2 (stereo not given),-2.6,-0.1,-3.3,5.5,10.9,55.1*,-33.5
Cn1c(/C=C/c2ccc(Br)cc2)c([N+](=O)[O-])c(=O)n(C)c1=O,22.8,7.8,29.7,6.0,-48.3,41.8*,24.8
c1ccc(CSc2nnc(-c3ccccn3)n2-c2ccccc2)cc1,3.6,0.8,44.2,-2.2,8.0,37.2,x
CC(C)c1nc2cc(C(=O)N3CCNC(=O)C3c3cccc(F)c3)ccc2o1 (stereo not given),-0.1,-2.3,5.8,19.0,20.5,1.5,x
COc1ccc(C)cc1NC(=O)C(OC(=O)c1cnc(C)cn1)c1ccccc1 (stereo not given),-9.8,9.5,5.7,x,9.3,4.1,x
COc1ccc(OC)c(S(=O)(=O)N2C(C)CCCC2C)c1 (stereo not given),13.1,-3.7,30.2,7.4,3.3,42.5*,22.1
SMILES,TIM10 inh,SKKanGAS inh,tim23-1 inh,NALP1 yeast inh,PfHsp90 yeast 2,tim10-1 inh,tim10-1 conf
O=C(NCc1nc2ccccc2[nH]1)c1cc2ccccc2oc1=O,23.6,-5.0,6.1,25.8,21.2,41.3*,21.0
Cc1ccc(CNCc2cc3c(C(C)(C)C)nn(-c4ccccc4)c3[nH]c2=O)cc1,23.9,-0.8,45.7,7.6,x,49.7*,38.7*
CC(C)NC(=S)N/N=C1\CCCCc2ccccc21,34.5,13.5,35.3,-18.1,-12.3,57.2*,37.7*
O=C(Nc1ccc(NC(=S)NC(=O)c2ccco2)cc1)c1ccccc1,-4.8,7.5,-18.5,5.3,-1.5,-79.1,x
COc1ccc(OCc2n[nH]c(=S)n2Cc2ccco2)cc1,-2.8,-1.8,5.2,-18.9,x,34.9,x
O=C(N/N=C/c1ccc([N+](=O)[O-])o1)c1cc(-c2ccc(-c3ccccc3)cc2)nc2ccccc12,37.6,74.1*,32.0,5.6,4.1,55.7*,41.5*
C/C(=N\NC(N)=S)c1ccc(-n2ccnc2)cc1,-3.5,5.0,14.5,x,-17.1,9.7,x
Nc1c(C(=O)NCc2ccc(Cl)cc2)sc2nc3c(c(C(F)(F)F)c12)CCC3,3.9,27.9,30.2,-3.3,x,45.9*,25.6
O=C1c2cccc3c(N4CCCCC4)ccc(c23)C(=O)N1CCO,28.5,-2.8,40.8,5.3,-9.3,46.1*,29.4
CC[C@@H]1CC=C[C@H]2[C@H]1C(=O)N(Cc1ccccc1)[C@H]2c1ccc(OC)c(Cl)c1,35.5,59.0*,38.3,-3.5,-15.6,43.0*,29.1
Cc1cccc(N2CCN(C(=O)c3ccc4nc[nH]c4c3)CC2)c1C,35.2,2.2,35.8,18.6,-29.5,34.8,x
Cc1cc(C)cc(NC(=S)NCCCO)c1,-1.2,0.6,15.6,28.8,-19.0,4.2,x
O=c1c2ccccc2nc(SCc2cc(=O)n3ccsc3n2)n1CCCO,x,x,x,25.4,x,x,x
CCOC(=O)c1c(NC(=S)N2CCN(C)CC2)sc(C)c1-c1ccccc1,28.3,50.1*,45.1,10.7,-7.2,42.9*,31.4*
c1csc(-c2nc3ccccn3c2NC2CCCCC2)c1,31.4,0.8,27.4,-1.1,3.0,47.6*,33.0*
CNC(=S)N/N=C/c1cccc(OCc2ccccc2F)c1,34.7,-12.8,42.9,24.8,-40.6,25.7,x
CSC1=NC(C)(C)C=C(/C=C/c2ccc(Cl)cc2)N1,18.3,2.7,29.8,-22.4,6.6,43.4*,27.5
CN(C)c1ccc(N/C(=N\S(=O)(=O)c2cccs2)c2ccccc2)cc1,15.7,-13.4,21.6,22.6,2.2,26.7,x
CCN(C(=S)NC(=O)Cc1ccc(OC)cc1)c1ccccc1,18.4,2.5,12.4,x,4.1,12.7,x
Nc1nc(C2CC(=O)OC23CCCCC3)cs1 (stereo not given),-13.3,-1.6,15.8,16.1,-4.6,4.6,x
COc1ccccc1C(=O)NC(=S)Nc1ccccc1N1CCCC1,35.3,4.4,36.3,1.7,x,33.1,x
O=C(NCc1ccncc1)c1cn(-c2ccccc2)nc1-c1cccnc1,18.1,1.2,-4.6,-6.9,-5.8,13.8,x
